The panel holds about 83,000 compounds, 20% with a hit somewhere; the sample as a whole holds those more often.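 For each line, cells grew in 96-well plates with the test compound present at a single concentration for 48 hours.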 A number with no mark means an inactive call. Activity calls are given as the source filed them. The calls were made as follows: active = growth percent below 10; inactive = the rest.
Experiments:
Assay in all cases: NCI-60 one-dose screen, 48 h (100 = growth as untreated, 0 = no growth, -100 = all killed)
[1] = tested on: SR leukemia; conditions: 10 µM unless noted
[2] = tested on: RPMI-8226 leukemia; conditions: 10 µM unless noted
[3] = tested on: OVCAR-8 ovarian; conditions: 10 µM unless noted
[4] = tested on: OVCAR-5 ovarian; conditions: 10 µM unless noted
[5] = tested on: OVCAR-4 ovarian; conditions: 10 µM unless noted
[6] = tested on: SK-OV-3 ovarian; conditions: 10 µM unless noted
[7] = tested on: IGROV1 ovarian; conditions: 10 µM unless noted
[8] = tested on: OVCAR-3 ovarian; conditions: 10 µM unless noted
[9] = tested on: NCI/ADR-RES ovarian; conditions: 10 µM unless noted
[10] = tested on: T-47D breast; conditions: 10 µM unless noted
[11] = tested on: BT-549 breast; conditions: 10 µM unless noted
[12] = tested on: MDA-MB-435 melanoma; conditions: 10 µM unless noted
[13] = tested on: SW-620 colon; conditions: 10 µM unless noted
[14] = tested on: HCT-116 colon; conditions: 10 µM unless noted
[15] = tested on: HCC-2998 colon; conditions: 10 µM unless noted
[16] = tested on: KM12 colon; conditions: 10 µM unless noted
[17] = tested on: MCF7 breast; conditions: 10 µM unless noted
[18] = tested on: HS 578T breast; conditions: 10 µM

Compound | growth [1] | growth [2] | growth [3] | growth [4] | growth [5] | growth [6] | growth [7] | growth [8] | growth [9] | growth [10] | growth [11] | growth [12] | growth [13] | growth [14] | growth [15] | growth [16] | growth [17] | growth [18]
O=C1/C(=C\c2cccn2Cc2ccc(Cl)cc2)c2ccccc2N1c1c(Cl)cccc1Cl | 75.3% | 76.1% | 85.2% | 86.8% | 40.2% | 86.7% | 63% | 82.3% | 78.3% | 25.1% | 94.5% | 106% | 91.5% | 77% | 79.8% | 54.3% |  | 
CCNS(=O)(=O)c1ccc(C)cc1 | 122% | 99.1% | 100% | 97.2% | 103% | 112% | 98.3% | 111% | 108% | 106% | 114% | 111% | 107% | 113% | 106% | 108% | 94.9% | 
COc1cccc(NC(=O)[C@H](C(C)C)n2c(=O)[nH]c3ccccc3c2=O)c1 | 95.8% | 98.6% | 96.9% | 108% | 105% | 101% | 113% | 109% |  | 91.1% |  | 108% | 103% | 113% |  | 104% | 98.2% | 110%
CCOc1ccc([C@@H]2[C@@H](Oc3ccccc3)C(=O)N2c2cc(OC)c(OC)c(OC)c2)cc1 | 5.44% (active) | 5.16% (active) | 24.2% | 43% | 43.9% | 29.6% | 21.5% | -8.31% (active) | 14% | 91.8% | -18.2% (active) | -25% (active) | 20.8% | -3.96% (active) | 16.2% | 11.5% |  | 
COc1cc(Nc2ccnc3ccc(Br)cc23)cc(OC)c1OC | 15.7% | 30.4% | 36.6% | 51.6% | 62.5% | 36.6% | 38.2% | 29.8% | 12.8% | 40.9% | 53.7% | -41.5% (active) | 19.4% | 21.7% | 71.4% | 21% | 15.5% | 
COS(=O)(=O)CCN(CCOS(C)(=O)=O)S(C)(=O)=O | 95.5% | 99.8% | 94.9% | 101% | 107% | 104% | 105% | 105% | 105% | 98% | 97.5% | 108% | 107% | 100% | 98% | 105% | 96% | 
N[C@@H](CO)C(=O)O | 103% | 96.9% | 99.8% | 104% | 109% | 111% | 110% | 98.4% | 95.4% | 96.9% | 104% | 97.4% |  | 103% | 98.1% | 102% | 104% | 
CCCCCCCCCCCCCC[N+](C)(C)CCCCCCCCCCCCCC | 35.7% | 12.6% | 49.6% | 79.9% | 62% | 85.5% | 9.59% (active) | 87.5% | 104% | 57.5% | 92.3% | 39.4% | 76% | 51.4% | 62.1% | 76.2% | 77.3% | 
N#Cc1c(N)c(C(=O)c2ccc3c(c2)OCCO3)n2c1CCCC2 | -20% (active) | 4.91% (active) | 31.5% | 57.9% | 81.2% | 31.3% | 10.8% | -3.73% (active) | 8.36% (active) | 29.2% | 52.9% | -48.8% (active) | 19.3% | 18.6% | 59.6% | 24.1% | 18.1% | 
NC(N)=N/N=C\c1cccc(OCc2ccccc2)c1 | 19.4% | 69.6% | 89.3% | 85.3% | 64.3% | 81.6% | 74.7% | 79.1% | 76.5% | 26.6% | 94.1% | 35.1% | 36% | 41.9% | 4.51% (active) | 68.3% | 47.2% | 
Cc1cc(N=Nc2ccc(-c3ccc(N=Nc4ccc(O)c(C(=O)O)c4)cc3)cc2)c(N)c(N=Nc2ccc(C(=O)O)cc2)c1N | 75.9% | 67.1% | 90.8% | 100% | 97.1% | 103% | 83.3% | 93.1% | 97.7% | 78.6% | 67.3% | 99.5% | 95.6% | 65.5% | 87.7% | 92.1% | 97.6% | 
COC1CC(N)C2OC(c3ccccc3)OCC2O1 (stereo unspecified) | 98% | 92.8% | 98.4% | 94.4% | 97.5% | 115% | 110% | 111% |  | 107% | 106% | 102% | 99.6% |  | 102% | 103% | 92.7% | 96.6%
c1ccc(C2=Nc3ccccc3SC2)cc1 | 107% | 93.8% | 101% | 98.6% | 91.5% | 110% | 88.6% | 99.4% | 113% | 100% | 107% | 105% | 95.4% | 96.7% | 104% | 97.5% | 86.4% | 
O=C(NCC(c1ccsc1)N1CCCCCC1)c1ccc(C(F)(F)F)cc1 (stereo unspecified) | 85.8% | 88.8% | 102% | 106% | 94.6% | 109% | 96.8% | 103% |  | 91.7% |  | 91.8% | 96.6% | 88.9% |  | 76.8% | 94.5% | 102%
Cc1[nH]nc2ccc3nc(-c4ccc5[nH]ncc5c4)c4c(c3c12)CCCC4 | 1.09% (active) | 13% | 28.2% | 46.6% | 38.4% | -19.6% (active) | 11.9% | 32.8% | 40% | 24.1% | 18.5% | 3.38% (active) | 6.74% (active) | 6.66% (active) | 45.2% | 12.6% |  | 
COc1cccc2nc(Nc3cccc(NC(=O)c4ccc(N5CCN(C)CC5)c(C(F)(F)F)c4)c3)ccc12 | -7.69% (active) | 7.17% (active) | 30.7% | 61.5% | 39.5% | 81.7% | 28.6% | 29.6% | 43.9% | 36.7% | 67% | 19.9% | -33.3% (active) | 6.56% (active) | -7.74% (active) | -7.59% (active) | -12.9% (active) | 
CCCCCCCCCCCCCCC(C(=O)OCC)C(=O)OCC | 116% | 104% | 103% | 103% | 109% | 112% | 103% | 110% | 104% | 101% | 104% | 96.1% | 107% | 109% | 106% | 108% | 98.5% | 
Nc1nc(N)c2c(n1)NC(c1sc(Cl)nc1Cl)CC(c1ccccc1)=N2 (stereo unspecified) | 19.9% | 45.3% | 60.7% | 76.7% | 94% | 74% | 50.5% | 40.4% |  | 43.6% |  | 2.29% (active) | 19.3% | 21.4% | 74.3% | 47.9% | 31.3% | 48.1%
